Bioassay records deposited in PubChem BioAssay by several laboratories.
Mcl1 Noxa PPI – Mcl-1/Noxa binding inhibitors, primary screen, biochemical, TR-FRET, 1536-well; Induced myeloid leukemia cell differentiation protein Mcl-1 (Homo sapiens), Q07820; TR-FRET Mcl-1/Noxa peptide binding, 2 h; inhibition, % at 21.7 µM; actives 1.5% (n = 220,000);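 active means compounds that cut the protein-peptide binding signal by more than 50% relative to plate controls in a single-dose test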;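 further: His-tagged Mcl-1 with rhodamine Noxa BH3 peptide and terbium anti-His antibody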
Target sequence (Q07820 whole entry, looked up): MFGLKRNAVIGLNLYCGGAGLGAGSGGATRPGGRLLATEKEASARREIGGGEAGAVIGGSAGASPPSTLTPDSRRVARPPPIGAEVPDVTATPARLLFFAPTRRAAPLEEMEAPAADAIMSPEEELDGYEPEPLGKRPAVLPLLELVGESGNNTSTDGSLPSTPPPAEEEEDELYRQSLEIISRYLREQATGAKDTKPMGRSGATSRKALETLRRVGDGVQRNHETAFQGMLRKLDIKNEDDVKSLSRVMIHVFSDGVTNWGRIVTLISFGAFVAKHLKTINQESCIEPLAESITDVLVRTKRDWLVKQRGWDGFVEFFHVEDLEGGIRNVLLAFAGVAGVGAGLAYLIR
GLD-1 TGE inh – GLD-1/TGE RNA complex disruptors, primary screen, biochemical, fluorescence polarization; Female germline-specific tumor suppressor gld-1 (Caenorhabditis elegans), Q17339; purified GLD-1 + fluorescein TGE RNA; inhibition, % at 5.96 µM; actives 0.44% (n = 320,000); AID 2280, 2010;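 active means percent inhibition above a per-plate cutoff, the plate mean of test compounds plus 3 SD, cut at about 30% in these data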
BCLXL inh – inhibitors of human Bcl-xL, primary screen, biochemical, fluorescence polarization, HTS. actives 0.7% (n = 320,000). inhibition, % at 10.9 µM. AID 2129, 2009. GST-Bcl-xL / FITC-Bim BH3 peptide fluorescence polarization. Bcl-2-like protein 1 (Homo sapiens), Q07817;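 active means inhibition above the mean of all tested compounds plus 3 SD, cutoff set per campaign, cut at about 30% in these data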;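 further: inhibitors lower millipolarization by displacing the labeled peptide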
MCL1-BIM inh – inhibitors of MCL1 binding to BIM-BH3, primary screen, biochemical, fluorescence polarization; actives 0.68% (n = 320,000); Induced myeloid leukemia cell differentiation protein Mcl-1 (Homo sapiens), Q07820; AID 2057, 2009; GST-MCL1 / FITC-Bim-BH3 fluorescence polarization; inhibition, % at 10.9 µM;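 active means inhibition above the mean inhibition of all tested compounds plus 3 SD, set per campaign, cut at about 40% in these data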;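 further: higher means more loss of mP so more displacement of Bim peptide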
Mcl1 Bid PPI – Mcl-1/Bid binding inhibitors, primary screen, biochemical, TR-FRET, 1536-well; TR-FRET Mcl-1/Bid-Dy647 peptide binding; inhibition, % at 21.7 µM; actives 0.97% (n = 220,000); AID 1021, 2008; Induced myeloid leukemia cell differentiation protein Mcl-1 (Homo sapiens), Q07820;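 active means compounds that cut the binding signal by more than half at the single screening dose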;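 further: His-tagged Mcl-1 with europium anti-His antibody binding Bid BH3 peptide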
Bim-Mcl-1 – inhibitors of Bim peptide binding to Mcl-1, primary screen, biochemical, bead-based flow cytometry, multiplex | Induced myeloid leukemia cell differentiation protein Mcl-1 (Homo sapiens), Q07820 | Bim peptide-Mcl-1 binding | inhibition, % at 10 µM | actives 0.1% (n = 190,000); in the data active means inhibition above about 40%
A number is an active result; i = inactive; nt = not tested or not shown. A selection: hits, their analogues and other compounds. The true share with any hit is near 2.3%.

SMILES | Mcl1 Noxa PPI | GLD-1 TGE inh | BCLXL inh | MCL1-BIM inh | Mcl1 Bid PPI | Bim-Mcl-1
O=C(c1ccccc1)c1ccc2nc(N3CCN(C(=O)c4ccco4)CC3)c3nncn3c2c1 | 56 | i | i | i | i | i
CCc1nn2c(N3CCOCC3)cc(C)nc2c1-c1ccccc1 | nt | i | i | i | nt | nt
COc1ccccc1C1=NN(C(=O)c2ccccc2)C(c2ccc(Br)cc2)C1 (centres undefined) | nt | i | i | i | nt | nt
CCOC(=O)COc1nc2c(c(-c3ccco3)c1C#N)CCc1ccccc1-2 | i | i | i | i | i | nt
Cc1nn(CC2CC2)c(=O)n1-c1ccccc1 | i | i | i | i | i | i
O=[N+]([O-])c1ccc(Cl)c2c1C1C=CCC1C(c1ccccn1)N2 (centres undefined) | i | i | i | i | i | i
COC(=O)c1c(C)[nH]c(C)c1C(C)=O | i | i | i | i | 71 | nt
COc1cc(C(F)(F)F)nc2ccc(C#CCOC(=O)Nc3ccccc3)cc12 | i | i | 36 | i | i | nt
O=C(N/N=C/c1ccco1)c1cccc(N2CCCC2=O)c1 | i | i | i | i | i | i
CCN(CC1CCCO1)C(=O)CCc1nnc(CCc2ccccc2OC)o1 (centres undefined) | nt | i | i | i | nt | nt
COc1ccc(N)cc1-n1c(C)ccc1C | i | i | 38.4 | 45.6 | i | i
CC(C)(C)OC(=O)C[C@@H]1C/C=C\C[C@@H](CC(=O)N[C@@H](CO)Cc2ccccc2)C(=O)N2CCC[C@@H]2COC1=O | nt | i | nt | nt | nt | nt
COc1ccc(Cl)cc1NC(=O)C(C)N1CCN(C/C=C/c2ccccc2)CC1 (centres undefined) | i | i | i | i | 51 | i
O=C(O)C1CC(O)CN1c1nc(Cl)ccc1[N+](=O)[O-] (centres undefined) | i | i | 36.6 | i | i | i
CC(CNc1nc2ccccc2n2cnnc12)c1ccccc1 (centres undefined) | nt | i | i | i | nt | nt
COc1cc2c(C(=O)Nc3ccccc3F)cn(C)c(=O)c2cc1OC | nt | i | i | i | nt | nt
CN1C(C)(C)CC(NC(=O)c2ccco2)CC1(C)C | nt | i | i | i | nt | nt
COc1ccc(CCN2CC(C(=O)NCCc3cnn(C)c3)CCC2=O)cc1 (centres undefined) | nt | i | i | i | nt | nt
Cc1c(C(=O)OCc2ccccc2)[nH]c2c1C(=O)CC(c1ccco1)C2 (centres undefined) | 61 | i | i | i | 72 | i
CCCN1C(=O)/C(=C\c2nc3ccccc3c(=O)[nH]2)c2ccccc21 | i | nt | nt | nt | 51 | i
COc1ccc2cc(C(=O)N(C)CC(=O)Nc3ccccc3Br)ccc2c1 | nt | i | i | i | nt | nt
O=C(N/N=C/C(Cl)=C/c1ccc([N+](=O)[O-])cc1)C(=O)Nc1ccccc1C(=O)O | 56 | i | i | i | i | nt
O=C(O)c1ccc(-c2ccc(/C=C3\NC(=O)N(Cc4ccc(Cl)cc4)C3=O)o2)cc1 | 61.0 | nt | nt | nt | i | nt
CCCc1cc(=O)n2[nH]c(NC(=O)c3ccco3)nc2n1 | nt | i | i | i | nt | nt
CC1(C)CC(=O)C(C=Nc2cccc(/N=C/C3=C(O)CC(C)(C)CC3=O)n2)=C(O)C1 | 84.7 | nt | nt | nt | i | i
CC1=NN(c2ccc(C)cc2)C(=O)/C1=C\c1ccc(Br)s1 | i | i | i | i | i | 92
CN(C)c1ccc(Nc2nc(-c3cccnc3)cs2)cc1 | 60 | i | i | i | i | i
